Target: FUT7
Assay: pooled miR-30 sensor sort-seq; sequence = guide strand
Conditions: shRNA
Note: reference of the scale not given here.

| Sequence | sensor-assay potency score (higher = more potent) |
| --- | --- |
| TTGAAGATGCCTCGGAGGTGGC | -0.867 |
| TAGCGGTCACAGATGGCACAGA | -0.787 |
| TTGGTATCGGCTCTCATTCATG | -1.57 |
| TTTCTCCGTAATGTAGTCGCGG | -0.338 |
| TCACAGATGGCACAGAAACGTT | -1.59 |
| AAGATGTCCGAGTCGCGCCGGT | -0.72 |
| TTGGCACTCAGGTGGCAGCGGG | -1.03 |
| AAAGATGTCCGAGTCGCGCCGG | -0.517 |
| TAATGTAGTCGCGGTGCTGAGA | -0.815 |
| TCGGTGAACAGTCGCACGCGGA | -1.48 |
| TCAAAGGACAGGTAGAAGCGGT | 0.117 |
| ATAGGGCACAAAGATGTCCGAG | -0.929 |
| TCCTCATAGACTTGGCTGCGGG | -1.76 |
| TCATCCACATGCACGAAGGCGT | -0.506 |
| TTCTCCGTAATGTAGTCGCGGT | -0.562 |
| TAGGGCACAAAGATGTCCGAGT | -0.24 |
| TCTCCGTAATGTAGTCGCGGTG | -1.48 |
| TATCGGCTCTCATTCATGCCAG | -0.795 |
| AAAGTCATCCACATGCACGAAG | -0.891 |
| AACAGTCGCACGCGGAGCCTGT | -1.06 |
| TCAAGGTCCTCATAGACTTGGC | -0.439 |
| TTGATTTCGACACCCAGCCCTT | -1.26 |
| TTGCGCCAGAATTTCTCCGTAA | -0.526 |
| TGTCGCTGGGCAGCTCTGGGGG | -1.3 |

Target: FXN
Assay: as above
Conditions: shRNA

| Sequence | sensor-assay potency score (higher = more potent) |
| --- | --- |
| AAAGGAGACATCATAGTCCTCA | 0.0111 |
| TTTTGACATTCCAAATCTGGTT | -0.929 |
| ATTCATCAAATAGACACTCTGC | 0.393 |
| TTGACAGTTAAGACACCACTCC | -0.462 |
| ATCAAATAGACACTCTGCTTTT | -1.04 |
| TGCTTGTTGATCACATAGGTTC | -0.833 |
| TTTAGTGAGCTCTGCGGCCAGC | -1.33 |
| TCTGCTAAAGAGTCCAGCGTTT | -0.618 |
| TGTTGATCACATAGGTTCCTAG | -0.584 |
| TAACGCTTAGGTCCACTGGATG | -1.46 |
| TTTCATAGGTGGTCTCATCTAG | -0.00192 |
| ATAACGCTTAGGTCCACTGGAT | -1.03 |
| TTGTTGATCACATAGGTTCCTA | 0.0276 |
| TAGTCTTTCATAGGTGGTCTCA | -0.873 |
| TTAAAAATCAGAACTTGGGGGC | 0.521 |

Source: the OligoGym collection
